L929 necroptosis: inhibitors of zVAD-triggered necroptosis, primary screen, L929 cells; L929 zVAD necroptosis rescue, ATP luminescence, 24 h; with zVAD 60 µM; viability rescue, % at 10 µM; 220,000 compounds, 0.38% hits;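 active = activation, scaled between plate controls, above about 75%, limit read from the data; inactive = activation under that limit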;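 also: 0% = zVAD with DMSO and 100% = DMSO alone without zVAD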
PKD1 kinase inh: inhibitors of human PKD1 kinase, biochemical, fluorescence polarization | 200,000 compounds, 0.056% hits | PKD1 kinase fluorescence polarization assay | Serine/threonine-protein kinase D1 (Homo sapiens), Q15139 | inhibition, % (no concentration beside the values); in the data active = inhibition above about 50%
WT yeast gro inh: growth inhibition of WT strain, primary screen, mitochondrial fusion inhibitor project, WT and mutant strains, chemical genetic; mitochondrial fusion phenotypic screen; inhibition, % at 10 µM; 190,000 compounds, 2.1% hits; AID 1362, 2008; in the data active = inhibition above about 58%; tested in S. cerevisiae
TNF necrop inh: inhibitors of TNF-alpha triggered necroptosis, primary screen, cell-based, Jurkat FADD-/-, single concentration | activation (protection from cell death), % at 10 µM | 220,000 compounds, 0.068% hits | AID 463075, 2010 | Jurkat FADD-/- TNF necroptosis rescue, ATP luminescence, 24 h; 0 = TNF only, 100 = no-TNF cells;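 active = activation, meaning protection from cell death, of at least 50% relative to plate controls; inactive = activation below 50%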;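 also: necroptosis triggered by 40 ng/mL TNF-alpha added together with compound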
PERK inh: block of dimerizer-induced PERK translation repression, primary screen, PERK inhibitor project, CHO PERK-DD cells, SEAP luminescence, HTS | Eukaryotic translation initiation factor 2-alpha kinase 3 (Homo sapiens), Q9NZJ5 | CHO PERK-DD fusion, SEAP luminescence translation reporter | inhibition, % at 5.6 µM | 220,000 compounds, 0.17% hits;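 active = inhibition above the mean inhibition of all tested compounds plus 3 SD, set separately per screening campaign, cut at about 2.9% in these data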;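 also: PERK kinase domain activated by AP20187 dimerizer at 100 nM; 0% = DMSO with dimerizer and 100% = rapamycin at 8.4 µM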
Target sequence (Q9NZJ5 whole entry, looked up, the tested form may be a part): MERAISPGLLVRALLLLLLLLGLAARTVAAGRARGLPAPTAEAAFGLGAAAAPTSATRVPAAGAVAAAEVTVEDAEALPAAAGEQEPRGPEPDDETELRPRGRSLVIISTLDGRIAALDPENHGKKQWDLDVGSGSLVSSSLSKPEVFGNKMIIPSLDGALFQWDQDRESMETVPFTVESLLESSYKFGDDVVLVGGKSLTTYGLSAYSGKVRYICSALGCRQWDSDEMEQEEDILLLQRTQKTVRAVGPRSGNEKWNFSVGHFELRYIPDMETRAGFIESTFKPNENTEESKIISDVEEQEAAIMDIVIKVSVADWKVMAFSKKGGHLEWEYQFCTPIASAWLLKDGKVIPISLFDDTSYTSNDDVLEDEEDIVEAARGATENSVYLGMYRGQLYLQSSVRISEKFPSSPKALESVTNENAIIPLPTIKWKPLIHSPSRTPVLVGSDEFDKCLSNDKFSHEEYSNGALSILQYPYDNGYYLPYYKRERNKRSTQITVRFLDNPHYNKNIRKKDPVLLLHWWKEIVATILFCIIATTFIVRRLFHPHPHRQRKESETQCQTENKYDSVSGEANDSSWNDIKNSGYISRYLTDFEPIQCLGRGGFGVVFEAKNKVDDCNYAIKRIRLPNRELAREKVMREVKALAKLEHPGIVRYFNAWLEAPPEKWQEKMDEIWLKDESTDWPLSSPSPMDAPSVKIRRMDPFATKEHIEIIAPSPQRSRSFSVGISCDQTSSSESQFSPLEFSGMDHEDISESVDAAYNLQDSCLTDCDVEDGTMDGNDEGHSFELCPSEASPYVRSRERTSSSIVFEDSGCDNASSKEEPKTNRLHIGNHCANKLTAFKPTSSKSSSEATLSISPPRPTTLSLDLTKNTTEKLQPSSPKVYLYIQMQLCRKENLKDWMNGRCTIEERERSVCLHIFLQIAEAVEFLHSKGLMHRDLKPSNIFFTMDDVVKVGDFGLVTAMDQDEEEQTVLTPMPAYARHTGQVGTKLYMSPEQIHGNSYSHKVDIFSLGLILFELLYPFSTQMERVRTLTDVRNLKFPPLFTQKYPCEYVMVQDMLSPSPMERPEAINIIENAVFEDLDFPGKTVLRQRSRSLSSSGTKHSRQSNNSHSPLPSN
DTT redox prof: compounds producing H2O2 with reducing agent – biochemical, NIH compound library profiling, artefact control for MLSCN library redox annotation, primary screen | DTT-dependent redox cycling H2O2, phenol red/HRP absorbance; 100% = 100 µM peroxide control, 0% = buffer | activation, % at 10 µM | 200,000 compounds, 0.03% hits | AID 878, 2007;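 active = activation of at least 50% relative to the plate's high and low controls in the primary single-dose screen; inactive = activation below 50%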;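 also: compound incubated with DTT at 0.8 mM final as the reducing agent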
Starred values were filed as active, the others as inactive; / = no result given. Rows were chosen to be rich in hits. Some 2.4% of all compounds tested hit in one or more screens of this group.

SMILES | L929 necroptosis | PKD1 kinase inh | WT yeast gro inh | TNF necrop inh | PERK inh | DTT redox prof
CC1(C)Oc2ccc3ccc(=O)oc3c2-c2cn[nH]c21 | 75* | 90* | 12 | -7 | -1 | 0
Cc1ccc(N2C(=N)/C(=C3/Nc4ccccc4S3)C(c3ccccc3)C2=O)cc1 (stereo not drawn) | -1 | 4 | 83* | -4 | 0 | 1
COc1ccc(C(=O)Nc2sc(C)c(C)c2CN2CC(C)OC(C)C2)cc1 (stereo not drawn) | 2 | 8 | 5 | 0 | 0 | 4
COc1ccc(NC(=O)CCSCCc2ccccn2)cc1OC | 0 | -1 | -2 | 0 | 1 | -1
NC(=O)C1CCN(C(=O)Nc2csc3ccccc23)CC1 | -1 | / | / | 1 | 1 | /
C=CCN(CC(O)c1cccc([N+](=O)[O-])c1)C(C)CCc1ccccc1 (stereo not drawn) | 0 | / | / | 5 | -1 | /
CC(C)(C)C(=O)NC(=S)NNC(=O)c1sc2ccccc2c1Cl | 8 | -4 | 75* | -10 | 0 | -1
O=[N+]([O-])c1ccc(-c2nc(-c3cccs3)c(-c3cccs3)[nH]2)cc1 | 1 | -5 | 82* | -9 | -1 | -1
N=c1ccn(CC(=O)c2ccc(-c3ccccc3)cc2)cc1 | -1 | -5 | 66* | -5 | -1 | -1
O=C(CSc1ccccc1C(=O)O)NCC1CCCCC1 | 2 | -1 | -4 | 0 | 0 | -1
CCOC(=O)N1CCC(NC(=O)c2cccc3c2C(=O)N(c2ccc(OC)cc2)C3)CC1 | 2 | -4 | -5 | -1 | -1 | -1
Cc1cccc(-c2cc3nc4c(c(N5CCOCC5)n3n2)CCCC4)c1 | 0 | -3 | 69* | -2 | -1 | 2
CCOC(=O)c1cnc2ccc(OC)cc2c1Nc1ccc2c(c1)OCCO2 | 33 | 12 | 77* | -4 | -1 | 0
Cn1c(NCCCO)nc2c(c1=O)C1(CCCCC1)Cc1ccccc1-2 | 1 | -6 | 60* | -3 | -1 | 0
Cc1ccn2c(Nc3ccccc3)c(-c3ccccn3)nc2c1 | 27 | 6 | 73* | -1 | 0 | -1
CSc1ccccc1-n1nnnc1SCC(=O)NCc1cccs1 | 0 | -5 | -5 | -1 | 1 | 1
CCN(CC(=O)NCc1ccccc1Cl)CC(=O)Nc1c(F)cccc1F | 0 | / | / | 1 | 0 | /
CCC1(C)Cc2ccccc2-c2nc(NCCCO)n(-c3ccccc3)c(=O)c21 (stereo not drawn) | -1 | 1 | 0 | -1 | -1 | 0
COc1ccc(Nc2nc(NC(C)(C)C)nc(N3CCCC3)n2)c(OC)c1 | -1 | 1 | 84* | 4 | -2 | -1
Cc1ccnc(NS(=O)(=O)c2ccc(N=CC3=C(O)CC(C)(C)CC3=O)cc2)n1 | 0 | -8 | 67* | -1 | 1 | 1
CCCCCCCCCc1nc2sc3c(c2c(=O)n1NC(=O)c1ccccc1[N+](=O)[O-])CC(C)(C)OC3 | 0 | 4 | 71* | 1 | -1 | 0
COc1cccc(-c2nc(OC(C)C)c3ccccc3n2)c1 | 0 | -4 | 61* | -1 | 1 | 1
O=C(O)CCC(=O)N1N=C(c2ccccc2)CC1c1cccs1 (stereo not drawn) | 0 | / | / | 1 | -1 | /
CCOc1nc(NC2CCCCC2)nc(NC(C)(C)C)n1 | -1 | -3 | 58* | -3 | 0 | 2
O=C(COC(=O)Cc1ccc(Br)cc1)NC1CCCCCC1 | 1 | 1 | -3 | 0 | 0 | -2
SMILES | L929 necroptosis | PKD1 kinase inh | WT yeast gro inh | TNF necrop inh | PERK inh | DTT redox prof
CC(C)(C)NC(=O)NC(=O)COC(=O)Cc1coc2ccc3ccccc3c12 | 2 | -1 | 70* | 3 | -1 | 0
CCn1c(=O)c2c(n3c(=S)[nH]nc13)-c1ccccc1CC21CCCCC1 | 6 | 4 | 7 | 0 | 0 | -1
C=CCn1c(C)c(C(C)=O)c(N2CCN(C(c3ccccc3)c3ccccc3)CC2)nc1=S | -1 | 2 | 72* | -2 | -1 | -1
CC(C)N1C(=O)/C(=C\c2nc3ccccc3c(=O)n2-c2ccccc2)c2ccccc21 | 3 | 7 | 84* | 4 | -2 | 0
CC(C)C(OC(=O)c1cccs1)C(=O)NCc1ccccc1 (stereo not drawn) | 0 | -8 | -14 | 3 | 0 | 0
O=C(Nc1ncc2c(n1)CC(c1ccco1)CC2=O)c1ccccc1 (stereo not drawn) | -1 | 2 | 70* | 0 | 0 | 0
O=C(O)CN(C1CCCCC1)S(=O)(=O)c1ccc(F)cc1 | 2 | -3 | 3 | -1 | 1 | -1
N#Cc1sc2nc(C3CC3)cc(-c3ccc(Cl)cc3)c2c1N | 0 | 5 | 72* | -3 | -1 | -1
CSc1ccc(OC2CCCCC2NS(=O)(=O)c2ccc(Cl)cc2)cc1 (stereo not drawn) | 0 | -2 | 74* | 2 | -1 | -1
OC(c1ccccc1)c1nc2ccccc2s1 (stereo not drawn) | 6 | 5 | -4 | 50* | 2 | 0
COC(=O)C1=C(C)NC(=S)NC1c1ccc(-c2cc(Cl)ccc2Cl)o1 (stereo not drawn) | 0 | / | / | -15 | -1 | /
COc1cc2[nH]c3c(N4CCN(c5ccc(Cl)cc5)CC4)ncnc3c2cc1OC | 2 | -11 | 0 | -4 | -1 | 0
O=C(O)c1cn(-c2ccc(N3CCCC3)c(F)c2)c2c(F)c(F)c(F)cc2c1=O | 1 | -2 | 78* | -2 | 0 | -2
COc1ccc(CC(=S)N2CCOCC2)cc1OC | 0 | 4 | -14 | -2 | 2 | 3
O=C(NC(=S)NCCc1ccccc1)C1CCCCC1 | 0 | 10 | 29 | 0 | -1 | 0
COc1ccc(/C=N/Nc2nc(-c3ccc(Cl)cc3)cc(C(F)(F)F)n2)cc1OC | 1 | 1 | 63* | 0 | 0 | 1
COc1ccc(Cl)cc1C(=O)NNC(=O)CSc1nnnn1C | 2 | -4 | 3 | 2 | 1 | 0
Cc1cc(NC(=O)COC(=O)C(Nc2ccc(C(F)(F)F)cc2Cl)C(C)C)no1 (stereo not drawn) | 1 | 2 | 79* | -3 | 1 | 2
O=C1Nc2ccc(Cl)cc2C12Nc1ccccc1-c1nnc(SCc3ccccc3F)nc1O2 (stereo not drawn) | 0 | 0 | 69* | -7 | 1 | -1
CC(C)NC(=S)Nc1ccc2nc3n(c(=O)c2c1)CCCCC3 | / | 0 | -19 | 3 | -1 | 0
COc1cc(-c2nc3ccccc3s2)ccc1O | 0 | 1 | / | -2 | 0 | 0
COc1ccc(-c2csc(Nc3ccc(C)cn3)n2)cc1OC | 4 | 7 | 5 | 1 | 0 | -2

From PubChem BioAssay
